Results: publication PMC11006913

Experiments:
Assay in all cases: PBM; 200 nM protein, PBS
Details in all cases: dsDNA, one strand shown
MSX2 [1] = molecular target: MSX2 (Homo sapiens, UniProt P35548 130-214, R199I)
PITX2 = PITX2 (Homo sapiens, UniProt Q99697 72-157)
MSX2 [2] = molecular target: MSX2 (Homo sapiens, UniProt P35548 130-214)
MSX2 [3] = molecular target: MSX2 (Homo sapiens, UniProt P35548 130-214, F161Y)
ALX1 [4] = molecular target: ALX1 (Homo sapiens, UniProt Q15699 118-204, L144V)
ALX1 [5] = molecular target: ALX1 (Homo sapiens, UniProt Q15699 118-204, L144R)
ALX1 [6] = molecular target: ALX1 (Homo sapiens, UniProt Q15699 118-204)
PROP1 [7] = molecular target: PROP1 (Homo sapiens, UniProt O75360 56-141)
PROP1 [8] = molecular target: PROP1 (Homo sapiens, UniProt O75360 56-141, R99H)
VAX1 [9] = molecular target: VAX1 (Homo sapiens, UniProt Q5SQQ9 86-172)
PROP1 [10] = molecular target: PROP1 (Homo sapiens, UniProt O75360 56-141, F88S)
VAX1 [11] = molecular target: VAX1 (Homo sapiens, UniProt Q5SQQ9 86-172, T142I)
VAX1 [12] = molecular target: VAX1 (Homo sapiens, UniProt Q5SQQ9 86-172, K157R)
NKX3-2 [13] = molecular target: NKX3-2 (Homo sapiens, UniProt P78367 192-278, P234S)
NKX3-2 [14] = molecular target: NKX3-2 (Homo sapiens, UniProt P78367 192-278)
Chain of NKX3-2 (Homo sapiens, UniProt P78367 192-278) (P78367 192-278): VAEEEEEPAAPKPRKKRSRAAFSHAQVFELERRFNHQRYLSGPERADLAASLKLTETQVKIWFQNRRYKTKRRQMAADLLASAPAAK

Chain of NKX3-2 (Homo sapiens, UniProt P78367 192-278, P234S) (P78367 192-278 P234S): as the sequence (P78367 192-278) above, with P43S counted along it
Chain of ALX1 (Homo sapiens, UniProt Q15699 118-204, L144V) (Q15699 118-204 L144V): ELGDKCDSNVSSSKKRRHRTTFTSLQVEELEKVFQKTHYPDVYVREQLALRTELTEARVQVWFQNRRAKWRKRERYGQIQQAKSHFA
Chain of MSX2 (Homo sapiens, UniProt P35548 130-214) (P35548 130-214): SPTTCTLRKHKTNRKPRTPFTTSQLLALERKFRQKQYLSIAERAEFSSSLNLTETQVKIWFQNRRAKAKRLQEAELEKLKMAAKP
Chain of MSX2 (Homo sapiens, UniProt P35548 130-214, F161Y) (P35548 130-214 F161Y): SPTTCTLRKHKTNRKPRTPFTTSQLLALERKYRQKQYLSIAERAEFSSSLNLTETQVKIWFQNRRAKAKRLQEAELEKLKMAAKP
Chain of ALX1 (Homo sapiens, UniProt Q15699 118-204) (Q15699 118-204): as the sequence (Q15699 118-204 L144V) above, with V27L counted along it
Chain of MSX2 (Homo sapiens, UniProt P35548 130-214, R199I) (P35548 130-214 R199I): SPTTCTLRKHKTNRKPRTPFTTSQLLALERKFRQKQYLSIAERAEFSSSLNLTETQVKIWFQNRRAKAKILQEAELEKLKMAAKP
Chain of ALX1 (Homo sapiens, UniProt Q15699 118-204, L144R) (Q15699 118-204 L144R): as the sequence (Q15699 118-204 L144V) above, with V27R counted along it
Chain of PROP1 (Homo sapiens, UniProt O75360 56-141) (O75360 56-141): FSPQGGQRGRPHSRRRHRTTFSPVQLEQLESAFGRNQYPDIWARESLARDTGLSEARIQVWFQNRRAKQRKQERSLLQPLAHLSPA
Chain of PROP1 (Homo sapiens, UniProt O75360 56-141, R99H) (O75360 56-141 R99H): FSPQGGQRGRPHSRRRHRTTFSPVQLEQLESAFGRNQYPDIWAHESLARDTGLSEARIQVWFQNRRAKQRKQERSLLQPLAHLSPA
Chain of PROP1 (Homo sapiens, UniProt O75360 56-141, F88S) (O75360 56-141 F88S): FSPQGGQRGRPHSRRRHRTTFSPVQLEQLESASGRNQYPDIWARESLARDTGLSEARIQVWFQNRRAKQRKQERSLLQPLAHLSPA
Chain of VAX1 (Homo sapiens, UniProt Q5SQQ9 86-172) (Q5SQQ9 86-172): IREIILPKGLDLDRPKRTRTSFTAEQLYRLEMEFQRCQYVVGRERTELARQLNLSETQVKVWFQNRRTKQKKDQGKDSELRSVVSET
Chain of VAX1 (Homo sapiens, UniProt Q5SQQ9 86-172, K157R) (Q5SQQ9 86-172 K157R): as the sequence (Q5SQQ9 86-172) above, with K72R counted along it
Chain of VAX1 (Homo sapiens, UniProt Q5SQQ9 86-172, T142I) (Q5SQQ9 86-172 T142I): as the sequence (Q5SQQ9 86-172) above, with T57I counted along it

GACCTCCC
binding signal (MSX2 [1]): 9.42 upbm affinity estimate (log intensity, higher = more binding, comparable within an allelic series) | binding signal (PITX2): 8.09 upbm affinity estimate (log intensity, higher = more binding, comparable within an allelic series) | binding signal (MSX2 [2]): 9.46 upbm affinity estimate (log intensity, higher = more binding, comparable within an allelic series) | binding signal (MSX2 [3]): 9.44 upbm affinity estimate (log intensity, higher = more binding, comparable within an allelic series)

CCTACGGC
binding signal (MSX2 [1]): 9.61 upbm affinity estimate (log intensity, higher = more binding, comparable within an allelic series) | binding signal (ALX1 [4]): 6.56 upbm affinity estimate (log intensity, higher = more binding, comparable within an allelic series) | binding signal (ALX1 [5]): 6.66 upbm affinity estimate (log intensity, higher = more binding, comparable within an allelic series) | binding signal (MSX2 [2]): 9.61 upbm affinity estimate (log intensity, higher = more binding, comparable within an allelic series) | binding signal (MSX2 [3]): 9.63 upbm affinity estimate (log intensity, higher = more binding, comparable within an allelic series) | binding signal (ALX1 [6]): 6.68 upbm affinity estimate (log intensity, higher = more binding, comparable within an allelic series)

CCCTAGCG
binding signal (MSX2 [1]): 9.48 upbm affinity estimate (log intensity, higher = more binding, comparable within an allelic series) | binding signal (MSX2 [2]): 9.29 upbm affinity estimate (log intensity, higher = more binding, comparable within an allelic series) | binding signal (PROP1 [7]): 6.52 upbm affinity estimate (log intensity, higher = more binding, comparable within an allelic series) | binding signal (PROP1 [8]): 6.7 upbm affinity estimate (log intensity, higher = more binding, comparable within an allelic series) | binding signal (VAX1 [9]): 6.79 upbm affinity estimate (log intensity, higher = more binding, comparable within an allelic series) | binding signal (PROP1 [10]): 6.73 upbm affinity estimate (log intensity, higher = more binding, comparable within an allelic series) | binding signal (MSX2 [3]): 9.37 upbm affinity estimate (log intensity, higher = more binding, comparable within an allelic series) | binding signal (VAX1 [11]): 7.2 upbm affinity estimate (log intensity, higher = more binding, comparable within an allelic series) | binding signal (VAX1 [12]): 6.92 upbm affinity estimate (log intensity, higher = more binding, comparable within an allelic series)

CAATCAAA
binding signal (MSX2 [1]): 10.9 upbm affinity estimate (log intensity, higher = more binding, comparable within an allelic series)

AGCTATTA
binding signal (MSX2 [1]): 11.1 upbm affinity estimate (log intensity, higher = more binding, comparable within an allelic series) | binding signal (MSX2 [2]): 12.1 upbm affinity estimate (log intensity, higher = more binding, comparable within an allelic series) | binding signal (MSX2 [3]): 11.9 upbm affinity estimate (log intensity, higher = more binding, comparable within an allelic series)

AGGGGGAG
binding signal (MSX2 [1]): 9.43 upbm affinity estimate (log intensity, higher = more binding, comparable within an allelic series) | binding signal (MSX2 [2]): 9.52 upbm affinity estimate (log intensity, higher = more binding, comparable within an allelic series) | binding signal (MSX2 [3]): 9.49 upbm affinity estimate (log intensity, higher = more binding, comparable within an allelic series)

CCTGTGCC
binding signal (MSX2 [1]): 9.49 upbm affinity estimate (log intensity, higher = more binding, comparable within an allelic series) | binding signal (MSX2 [2]): 9.41 upbm affinity estimate (log intensity, higher = more binding, comparable within an allelic series) | binding signal (PROP1 [7]): 6.6 upbm affinity estimate (log intensity, higher = more binding, comparable within an allelic series) | binding signal (PROP1 [8]): 6.69 upbm affinity estimate (log intensity, higher = more binding, comparable within an allelic series) | binding signal (PROP1 [10]): 6.62 upbm affinity estimate (log intensity, higher = more binding, comparable within an allelic series) | binding signal (MSX2 [3]): 9.42 upbm affinity estimate (log intensity, higher = more binding, comparable within an allelic series)

CAGCGAGA
binding signal (ALX1 [4]): 6.61 upbm affinity estimate (log intensity, higher = more binding, comparable within an allelic series) | binding signal (ALX1 [5]): 6.49 upbm affinity estimate (log intensity, higher = more binding, comparable within an allelic series) | binding signal (ALX1 [6]): 6.63 upbm affinity estimate (log intensity, higher = more binding, comparable within an allelic series)

GGACGGGA
binding signal (MSX2 [1]): 9.67 upbm affinity estimate (log intensity, higher = more binding, comparable within an allelic series) | binding signal (MSX2 [2]): 9.5 upbm affinity estimate (log intensity, higher = more binding, comparable within an allelic series) | binding signal (MSX2 [3]): 9.6 upbm affinity estimate (log intensity, higher = more binding, comparable within an allelic series)

CTGGAACC
binding signal (ALX1 [4]): 6.21 upbm affinity estimate (log intensity, higher = more binding, comparable within an allelic series) | binding signal (ALX1 [5]): 6.18 upbm affinity estimate (log intensity, higher = more binding, comparable within an allelic series) | binding signal (ALX1 [6]): 6.07 upbm affinity estimate (log intensity, higher = more binding, comparable within an allelic series)

CACTATTA
binding signal (ALX1 [4]): 9.26 upbm affinity estimate (log intensity, higher = more binding, comparable within an allelic series) | binding signal (ALX1 [5]): 9.02 upbm affinity estimate (log intensity, higher = more binding, comparable within an allelic series) | binding signal (ALX1 [6]): 9.61 upbm affinity estimate (log intensity, higher = more binding, comparable within an allelic series)

CTGGGCGA
binding signal (ALX1 [4]): 6.34 upbm affinity estimate (log intensity, higher = more binding, comparable within an allelic series) | binding signal (ALX1 [5]): 6.37 upbm affinity estimate (log intensity, higher = more binding, comparable within an allelic series) | binding signal (ALX1 [6]): 6.87 upbm affinity estimate (log intensity, higher = more binding, comparable within an allelic series)

ATGGAAAT
binding signal (MSX2 [1]): 10.4 upbm affinity estimate (log intensity, higher = more binding, comparable within an allelic series) | binding signal (MSX2 [2]): 10.7 upbm affinity estimate (log intensity, higher = more binding, comparable within an allelic series) | binding signal (MSX2 [3]): 10.6 upbm affinity estimate (log intensity, higher = more binding, comparable within an allelic series)

AGCTACGA
binding signal (ALX1 [4]): 6.35 upbm affinity estimate (log intensity, higher = more binding, comparable within an allelic series) | binding signal (ALX1 [5]): 6.56 upbm affinity estimate (log intensity, higher = more binding, comparable within an allelic series) | binding signal (ALX1 [6]): 6.35 upbm affinity estimate (log intensity, higher = more binding, comparable within an allelic series)

AAACAATA
binding signal (ALX1 [4]): 8.22 upbm affinity estimate (log intensity, higher = more binding, comparable within an allelic series) | binding signal (ALX1 [5]): 8.34 upbm affinity estimate (log intensity, higher = more binding, comparable within an allelic series) | binding signal (VAX1 [9]): 9.16 upbm affinity estimate (log intensity, higher = more binding, comparable within an allelic series) | binding signal (VAX1 [11]): 8.8 upbm affinity estimate (log intensity, higher = more binding, comparable within an allelic series) | binding signal (ALX1 [6]): 8.26 upbm affinity estimate (log intensity, higher = more binding, comparable within an allelic series) | binding signal (VAX1 [12]): 8.82 upbm affinity estimate (log intensity, higher = more binding, comparable within an allelic series)

AAGGCGTG
binding signal (ALX1 [4]): 6.54 upbm affinity estimate (log intensity, higher = more binding, comparable within an allelic series) | binding signal (ALX1 [5]): 6.5 upbm affinity estimate (log intensity, higher = more binding, comparable within an allelic series) | binding signal (ALX1 [6]): 6.55 upbm affinity estimate (log intensity, higher = more binding, comparable within an allelic series)

CCTGAGCC
binding signal (MSX2 [1]): 9.54 upbm affinity estimate (log intensity, higher = more binding, comparable within an allelic series) | binding signal (MSX2 [2]): 9.53 upbm affinity estimate (log intensity, higher = more binding, comparable within an allelic series) | binding signal (MSX2 [3]): 9.53 upbm affinity estimate (log intensity, higher = more binding, comparable within an allelic series)

ACATAATA
binding signal (ALX1 [4]): 9.56 upbm affinity estimate (log intensity, higher = more binding, comparable within an allelic series) | binding signal (ALX1 [5]): 9.39 upbm affinity estimate (log intensity, higher = more binding, comparable within an allelic series) | binding signal (ALX1 [6]): 9.89 upbm affinity estimate (log intensity, higher = more binding, comparable within an allelic series)

CCGGGGAG
binding signal (ALX1 [4]): 6.03 upbm affinity estimate (log intensity, higher = more binding, comparable within an allelic series) | binding signal (ALX1 [5]): 6.12 upbm affinity estimate (log intensity, higher = more binding, comparable within an allelic series) | binding signal (NKX3-2 [13]): 10.5 upbm affinity estimate (log intensity, higher = more binding, comparable within an allelic series) | binding signal (ALX1 [6]): 5.94 upbm affinity estimate (log intensity, higher = more binding, comparable within an allelic series) | binding signal (NKX3-2 [14]): 10.5 upbm affinity estimate (log intensity, higher = more binding, comparable within an allelic series)

CTCTTGGC
binding signal (ALX1 [4]): 6.39 upbm affinity estimate (log intensity, higher = more binding, comparable within an allelic series) | binding signal (ALX1 [5]): 6.52 upbm affinity estimate (log intensity, higher = more binding, comparable within an allelic series) | binding signal (NKX3-2 [13]): 11.6 upbm affinity estimate (log intensity, higher = more binding, comparable within an allelic series) | binding signal (ALX1 [6]): 6.47 upbm affinity estimate (log intensity, higher = more binding, comparable within an allelic series) | binding signal (NKX3-2 [14]): 11.7 upbm affinity estimate (log intensity, higher = more binding, comparable within an allelic series)

ATTAAGCA
binding signal (ALX1 [4]): 10.2 upbm affinity estimate (log intensity, higher = more binding, comparable within an allelic series) | binding signal (ALX1 [5]): 9.85 upbm affinity estimate (log intensity, higher = more binding, comparable within an allelic series) | binding signal (ALX1 [6]): 10.5 upbm affinity estimate (log intensity, higher = more binding, comparable within an allelic series)

CCTTGGCG
binding signal (ALX1 [4]): 6.13 upbm affinity estimate (log intensity, higher = more binding, comparable within an allelic series) | binding signal (ALX1 [5]): 6.15 upbm affinity estimate (log intensity, higher = more binding, comparable within an allelic series) | binding signal (ALX1 [6]): 6.14 upbm affinity estimate (log intensity, higher = more binding, comparable within an allelic series)

CGCCGACC
binding signal (MSX2 [1]): 9.46 upbm affinity estimate (log intensity, higher = more binding, comparable within an allelic series) | binding signal (MSX2 [2]): 9.28 upbm affinity estimate (log intensity, higher = more binding, comparable within an allelic series) | binding signal (MSX2 [3]): 9.4 upbm affinity estimate (log intensity, higher = more binding, comparable within an allelic series) | binding signal (NKX3-2 [13]): 10.4 upbm affinity estimate (log intensity, higher = more binding, comparable within an allelic series) | binding signal (NKX3-2 [14]): 10.4 upbm affinity estimate (log intensity, higher = more binding, comparable within an allelic series)
